We go through 25 compounds from PubChem BioAssay (NCATS).

A short description of assay [1]: qHTS assay for small molecule activators of the nuclear factor-kappa B (NF-kB) signaling pathway (AID 651749; active means well fitted activation curve with a large enough effect in the signal ratio; the % refers to the signal ratio; further: % of control where 0% means no effect). As to conditions: NF-kB-bla ME-180 cells, beta-lactamase FRET ratio, 16 h; hits give high values. An outline of the steps: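 ME-180 cells stably carrying a beta-lactamase reporter under an NF-kB response element were exposed to compound or DMSO vehicle for 16 hr at 37C, 5% CO2. Pathway activation was read by FRET, since reporter expression disrupts FRET.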

Assay [2] deals with Peroxisome proliferator-activated receptor alpha (Homo sapiens) (UniProt Q07869). The assay can be described thus: qHTS assay for small molecule agonists of the peroxisome proliferator-activated receptor alpha (PPARalpha) signaling pathway (AID 651778). Further: potency means the concentration at half of the fitted maximal effect. On max response: % of control where 0% means no effect. As to conditions: PathHunter PPARalpha complementation, chemiluminescence, 6 h; max response: hits give high values. Put shortly:
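Cells plated at 2,000/well and held overnight at 37 C, 5% CO2, then compound added by pin tool for 6 hr; after PathHunter detection reagent and 60 min at room temperature, chemiluminescence from enzyme complementation was read.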
(qHTS replaces the single test concentration by a dilution series.)

Assay [3] has as its target Nuclear receptor ROR-gamma (Homo sapiens) (UniProt P51449). The assay can be described thus: qHTS assay for small molecule antagonists of the retinoid-related orphan receptor gamma (ROR-gamma) signaling pathway (AID 651802). Further: nearly all actives have a fitted effect of over 60% in size. Further: potency means the concentration at half of the fitted maximal effect. As to conditions: ROR-gamma antagonist cell reporter assay; series mostly up to 92.2 µM. Put shortly: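 Antagonism is scored as a fall in luminescence from a RORE-luciferase reporter in CHO cells expressing ROR under a TET-inducible promoter, measured 16hr after doxycycline induction in the presence of compound.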

Assay [4] is described as follows: qHTS assay for environmental chemicals that activate the Aryl hydrocarbon Receptor (AhR) signaling pathway (AID 651777). Further: % of control where 0% means no effect; nearly all actives have a fitted effect of over 15% in size. The conditions noted are these: 1A2-DRE human hepatoma cells, luciferase, 24 h; hits give high values. An outline of the steps: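 Human hepatoma 1A2-DRE cells stably carrying a DRE/CYP1A2 promoter–luciferase reporter, 1,200 cells/well, exposed to compound 24 hr at 37 C. Luciferase read by One-Glo luminescence after 30 min at room temperature; increased signal marks AhR activation.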

Assay [5] addresses Tyrosine-protein kinase Yes (Homo sapiens) (UniProt P07947). The assay can be described thus: qHTS for small molecule inhibitors of Yes1 kinase: Primary Screen (AID 686947).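 Further: plate controls were DMSO with enzyme for no effect and no-enzyme DMSO wells for full effect; nearly all actives have a fitted effect of over 60% in size.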 The conditions noted are these: Yes1 kinase biochemical qHTS inhibition; series mostly up to 76.9 µM. An outline of the steps: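 ADP-Glo luminescence readout; final 4 nM Yes1, 0.1 mM ATP, 0.3 mg/mL poly(E4Y), Tris pH 7.5, MgCl2, DTT, Brij-35. 20 min compound preincubation, 60 min reaction at RT. Normalized to DMSO wells with and without enzyme.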

Assay [6] is described as follows: qHTS for Inhibitors of Ubiquitin-specific Protease USP2a Using CHOP2 as the Reporter: K633 Counterscreen (AID 652168). Further: % of control where 0% means no effect. The conditions noted are these: No-enzyme DiUb K48 IQF substrate fluorescence interference, kinetic; series mostly up to 57.5 µM. An outline of the steps: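 Cell-free interference counterscreen without USP2a: compounds pinned into enzyme-free buffer (20 mM Tris pH 8, 2 mM beta-mercaptoethanol, 0.05% Chaps), then DiUb K48-4IQF substrate added (100 nM stock); fluorescence read kinetically, Ex 525/Em 598.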

A short description of assay [7]: qHTS for Inhibitors of Ubiquitin-specific Protease USP2a Using CHOP2 as the Reporter: Cytotox Assay (AID 652170).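 Further: plate controls were DMSO-treated cells for no effect and wells without cells for full effect; nearly all actives have a fitted effect of over 70% in size.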 The conditions noted are these: HCT116 viability, CellTiter-Glo luminescence, 72 h; series mostly up to 46.1 µM. An outline of the steps:
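HCT116 human colon cancer cells, 600 per well in DMEM with 10% FBS, exposed to compounds for 72 hr at 37 deg C. ATP measured by CellTiter-Glo luminescence, normalized to DMSO cells and no-cell background.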

The nature of assay [8]: qHTS assay for small molecule disruptors of the mitochondrial membrane potential - 5 hr assay (AID 651755; calls by dose curve; further: nearly all actives have a fitted effect of over 40% in size; further: potency means the concentration at half of the fitted maximal effect). The conditions noted are these: JC-1-type ratio dye; series mostly up to 92.2 µM. An outline of the steps: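 HepG2 cells, attached overnight at 37C, were exposed to compound or DMSO for 5 hr at 37C, 5% CO2. Mito-MPS dye was then added for 30 min, and fluorescence read at 490/535 nm (monomers) and 540/590 nm (aggregates).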

Assay [9] is described as follows: qHTS assay for small molecule disruptors of the mitochondrial membrane potential - 1 hr assay (AID 651754; calls by dose curve; further: nearly all actives have a fitted effect of over 35% in size; further: potency means the concentration at half of the fitted maximal effect). The conditions noted are these: series mostly up to 92.2 µM. An outline of the steps: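 Steps: seed HepG2 cells and let attach overnight; pin-transfer compound or vehicle; incubate 1 hr at 37C; add Mito-MPS dye for 30 min; read two-channel fluorescence for monomer and aggregate forms.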

A short description of assay [10]: qHTS assay to identify small molecules that stimulate interleukin-8 (IL-8) secretion (AID 651758; active means well fitted activation curve with a large enough effect in the signal ratio; the % refers to the signal ratio; further: 0% is about no effect). The conditions noted are these: HTRF ratio (665/615); series mostly up to 92.2 µM. An outline of the steps: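 THP-1, 2000 cells/well; cpd 16 h, 37 C; add cryptate + XL665 anti-IL-8 Abs; RT 1-3 h; TR-FRET read.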

Where “and” joins values, the source holds several entries; their conditions need not be identical. Equal entries are not always repeated. Unmarked numbers belong to inactive results. Inconclusive results are not listed. The source holds several records for some structures; these can differ, active in one and inactive in another. Calls of active or inactive are those of the source. Unless noted, the call rests on the fitted dose curve; in most records, active means well fitted curve in the direction sought with a large enough effect; inconclusive means small, poorly fitted or top-dose-only effect, or another doubt; inactive means no such curve, though single readings can be large; an effect the other way counts as inactive or inconclusive.

Sequence of Peroxisome proliferator-activated receptor alpha (Homo sapiens) (Q07869 whole entry, looked up): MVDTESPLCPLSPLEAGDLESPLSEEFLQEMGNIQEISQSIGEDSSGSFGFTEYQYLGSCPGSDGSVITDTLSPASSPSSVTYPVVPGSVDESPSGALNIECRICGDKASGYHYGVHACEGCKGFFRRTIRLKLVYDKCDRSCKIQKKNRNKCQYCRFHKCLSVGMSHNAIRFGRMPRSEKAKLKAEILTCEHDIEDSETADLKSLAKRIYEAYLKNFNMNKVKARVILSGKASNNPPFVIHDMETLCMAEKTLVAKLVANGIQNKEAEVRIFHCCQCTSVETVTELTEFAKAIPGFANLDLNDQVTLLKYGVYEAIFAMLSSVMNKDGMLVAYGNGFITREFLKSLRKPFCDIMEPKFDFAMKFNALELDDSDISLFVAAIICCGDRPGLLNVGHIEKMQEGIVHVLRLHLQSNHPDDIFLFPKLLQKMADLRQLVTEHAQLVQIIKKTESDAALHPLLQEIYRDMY
Sequence of Tyrosine-protein kinase Yes (Homo sapiens) (P07947 whole entry, looked up): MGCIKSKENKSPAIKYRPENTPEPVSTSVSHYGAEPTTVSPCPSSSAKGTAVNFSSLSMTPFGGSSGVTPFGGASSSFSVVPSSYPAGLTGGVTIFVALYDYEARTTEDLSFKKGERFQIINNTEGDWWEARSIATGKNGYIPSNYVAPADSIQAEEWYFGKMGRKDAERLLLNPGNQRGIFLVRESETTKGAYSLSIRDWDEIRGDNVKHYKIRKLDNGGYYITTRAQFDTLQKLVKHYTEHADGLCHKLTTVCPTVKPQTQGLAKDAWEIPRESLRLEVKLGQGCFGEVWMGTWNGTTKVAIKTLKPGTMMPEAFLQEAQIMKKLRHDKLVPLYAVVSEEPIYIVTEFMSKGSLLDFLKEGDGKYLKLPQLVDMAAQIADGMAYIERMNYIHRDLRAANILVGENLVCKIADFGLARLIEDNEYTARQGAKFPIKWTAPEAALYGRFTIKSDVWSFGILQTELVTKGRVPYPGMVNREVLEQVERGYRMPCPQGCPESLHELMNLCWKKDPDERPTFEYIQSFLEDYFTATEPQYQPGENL
Sequence of Nuclear receptor ROR-gamma (Homo sapiens) (P51449 whole entry, looked up): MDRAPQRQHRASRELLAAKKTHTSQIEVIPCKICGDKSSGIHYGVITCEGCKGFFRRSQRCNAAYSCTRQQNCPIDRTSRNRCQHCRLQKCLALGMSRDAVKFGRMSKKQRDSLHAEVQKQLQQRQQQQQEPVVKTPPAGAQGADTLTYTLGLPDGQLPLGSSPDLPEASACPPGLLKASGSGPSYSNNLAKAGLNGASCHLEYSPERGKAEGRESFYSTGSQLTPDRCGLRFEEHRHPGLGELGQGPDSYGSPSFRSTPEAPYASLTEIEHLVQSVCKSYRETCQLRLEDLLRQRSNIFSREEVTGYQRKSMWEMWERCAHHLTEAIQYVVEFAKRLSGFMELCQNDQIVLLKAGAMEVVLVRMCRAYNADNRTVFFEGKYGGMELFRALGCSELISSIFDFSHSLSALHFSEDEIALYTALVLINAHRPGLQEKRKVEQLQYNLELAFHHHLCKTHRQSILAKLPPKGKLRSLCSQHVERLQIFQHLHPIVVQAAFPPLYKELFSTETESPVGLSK

Consider `CC1=NN(c2ccccc2)C(=O)C1`, for which, in assay [1], the activation is 1.02% and -0.66%. Besides, the max response in assay [2] was -0.816% and -5.33%. Further, in assay [3], the Potency entry was “inactive”.

Consider `S=P(N1CC1)(N1CC1)N1CC1`, for which the activation in [1] was 0.913%; in [4], 0.0951%. Further, the max response in assay [2] is -1.18%.

For `CC(C)C[C@H](NC(=O)[C@H](CCc1ccccc1)NC(=O)CN1CCOCC1)C(=O)N[C@@H](Cc1ccccc1)C(=O)N[C@@H](CC(C)C)C(=O)[C@@]1(C)CO1`, in [5], the outcome was inactive.

`O=S(=O)(c1cccc2cnccc12)N1CCCNCC1`: the outcome in assay [5] was inactive.

In the case of `O=C(O)c1cc(=O)[nH]c(=O)[nH]1`, the activation in assay [4] is 0.283%. The max response in assay [2] was -0.877%. Moreover, in assay [3], the Potency entry was “inactive”.

`OC(Cn1cncn1)(Cn1cncn1)c1ccc(F)cc1F`: the activation in [1] is -1.38%; in assay [4], -1.75%. The max response in assay [2] is -1.95%.

As to `Cc1ccnc2c1NC(=O)c1cccnc1N2C1CC1`, the activation in assay [4] was 0.221%. Besides, the max response in assay [2] was -3.94%. In assay [3], the Potency entry is “inactive”.

In the case of `CC(=O)Oc1ccccc1C(=O)Nc1ncc([N+](=O)[O-])s1`, in assay [1], the activation was -1.07%. The max response in assay [2] was -4.4%.

Consider `Cc1cc(NS(=O)(=O)c2ccc(N)cc2)no1`, for which, in assay [4], the activation was -0.784%. In assay [2], the max response was -1.17%. Besides, the Potency result in assay [3] is “inactive”. Also, the compound was called inactive in [6] and in [7].

With `COc1cc2nc(N3CCCN(C)CC3)nc(NC3CCN(Cc4ccccc4)CC3)c2cc1OC`, the compound was called inactive in assay [5].

Regarding `CC[C@H](C)C(=O)O[C@H]1C[C@@H](C)C=C2C=C[C@H](C)[C@H](CC[C@@H]3C[C@@H](O)CC(=O)O3)[C@H]21`, the results for the activation in assay [1] and in assay [4] were -1.44% and -1.02%, respectively. Moreover, in assay [8], the Potency entry is “inactive”. For the same compound, the max response in [2] was 1.65%. The Potency in assay [3] is 4.73 µM (active).

In the case of `NNC(=O)c1ccncc1`, the activation was -1.16% in [1] and 4.86% in assay [4]. The Potency result in [9], in [8] and in assay [3] was “inactive” throughout. Also, in assay [10], the outcome was inactive. Further, in assay [2], the max response is -1.45%.

In the case of `N=C(N)c1ccc(OCCCCCOc2ccc(C(=N)N)cc2)cc1`, the activation in [1] was 0.454% and 0.519%. The max response in [2] is -3.05% and -5.88%.

On to `CCN(CC)CCn1c(=O)c(Cc2ccc(OC)cc2)nc2ccccc21`, for which the result in assay [5] was inactive.

Take `Cc1nnc(C(=O)NC(C)(C)c2nc(C(=O)NCc3ccc(F)cc3)c(O)c(=O)n2C)o1`: in [5], the compound was classed as inactive.

With `C[C@]12C=CC(=O)C=C1CC[C@@H]1[C@@H]2C(=O)C[C@@]2(C)[C@H]1CC[C@]2(O)C(=O)CO`, the activation in [1] was 1.39%; in [4], -0.111%. In addition, the Potency result in [9], in assay [8] and in [3] was “inactive” throughout. Also, in assay [2], the max response was -2.07%.

As for `CN(C)c1ccc(C(=C2C=CC(=[N+](C)C)C=C2)c2ccc(N(C)C)cc2)cc1`, the Potency is 0.668 µM (active) in [9], 1.19 µM (active) in [8] and 2.37 µM (active) in [3]. Also, the activation in assay [4] is -11.2% and -3.03%. Moreover, the max response in assay [2] is -11.8% and -11.3%.

`Cc1ncc([N+](=O)[O-])n1CCO`: the result in assay [10] was inactive. The activation in assay [4] is -0.201%. For the same compound, in [2], the max response is -0.879%. The Potency result in assay [3] is “inactive”.

On to `NC(N)=NC(N)=NCCc1ccccc1`, for which the activation was 0.778% and 0.59% in [1]; 1.08% and -0.702% in [4]. The Potency was 35.5 µM (active) in assay [2] and 16.8 µM (active) in assay [3]. The max response in assay [2] was -1.6%.

Turning to `O=C(N[C@H](CO)[C@H](O)c1ccc([N+](=O)[O-])cc1)C(Cl)Cl`, the activation in assay [1] was -1.34% and 1.06%; in assay [4], 2.18% and 1.42%. The Potency entry in [9], in assay [8] and in [3] was “inactive” each time. Moreover, the max response in assay [2] is 0.618% and -1.35%.

Take `Cc1noc(NS(=O)(=O)c2ccc(N)cc2)c1C`: the activation in [1] is -1.4% and -1.01%; in assay [4], 0.11% and 1.55%. The max response in assay [2] was 0.0609% and -2.74%.

Regarding `Cc1nnc(NS(=O)(=O)c2ccc(N)cc2)s1`, the activation in [4] was -0.461%. Further, the max response in [2] is 6.59%. In addition, in assay [3], the Potency entry was “inactive”.

In the case of `CCc1cc(C(N)=S)ccn1`, in assay [1], the activation is 0.391% and -1.64%. For the same compound, the Potency entry in [9], in assay [8] and in assay [3] was “inactive” each time. In addition, the max response in [2] is -3.66% and -3.46%.

As for `N[C@@H](Cc1ccc(O)c(O)c1)C(=O)O`, the figures for the activation in assay [1] and in assay [4] were 0.678% and 2.04%, respectively. Also, in [2], the max response is -1.63%.

On to `CC(=O)[C@H]1CC[C@H]2[C@@H]3CCC4=CC(=O)CC[C@]4(C)[C@H]3CC[C@]12C`, for which, in assay [4], the activation is 0.0693% and 1.75% and -2.26%. For the same compound, the max response in assay [2] is 1.94% and -2.09% and -1.65%.
